# Test system: Chordin-like protein 2 (CHRDL2)
# Test: compounds binding chordin-like 2 – biochemical, small-molecule microarray, 635 nm fluorescence, primary screen (AID 1126);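 note: printed compound slides probed with Chrdl2 protein at 4 µg/mL for 1 h at 4 C; score merges 667 nm emission intensity with signal to noise over three replicate slides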
# Conditions: fluorescence 635 nm, higher = more signal
row,Structure (SMILES),composite z-score
1,C=CCc1cccc([C@@H]2[C@@H](C)CC[C@H]3C(=O)N4[C@H](c5cccc(CC=C)c5)[C@@H](C)CC[C@H]4C(=O)N23)c1,0.977
2,CCCCCCc1nc(C2CC2)c(C)c2c1[Si](C(C)C)(C(C)C)OC2,0.63
3,CC(C)(C)OC(=O)CC[C@]1(C(=O)NCCN2CCOCC2)N=C(c2ccc(OCCCO)cc2)O[C@H]1c1ccccc1CN=[N+]=[N-],-1.1
4,CCOC(=O)C[C@H]1[C@H](OC(=O)c2ccccc2-c2ccccc2)[C@@H](NC(=O)c2ccc(-c3ccccc3)cc2)c2cc(OCCCO)ccc2N1C(=O)Cc1ccc(OC)cc1,0.335
5,C=CCN1C(=O)[C@@]2(Cc3ccccc3)N=C(c3ccc(OCCCO)cc3)O[C@H]2c2ccccc21,1.23
6,C=CCC(OC(C)=O)[C@@H]1[C@@H](N(Cc2cc3ccccc3o2)C(=O)c2ccc(C)cc2)c2cc(OCCCO)ccc2N1C(=O)c1ccc2ccccc2n1 (stereo partly specified),0.194
7,C=C(C(=O)CC[C@H](OC(=O)c1ccccc1-c1ccccc1C(=O)O)c1ccc(CO)o1)C(C)C,0.442
8,O=C(CS)NCCCCCNC(=O)[C@H]1C[C@H]2C(=O)N3CCC[C@H]3C(=O)N2[C@H]1c1ccc(O)cc1,0.641
9,N#Cc1ccc(NN2C(C(O)CCc3ccccc3)C=CC3C(=O)N(c4ccccc4)C(=O)C32)cc1 (stereo unspecified),-0.794
10,O=[N+]([O-])c1ccc(C[n+]2ccc3ccc(O)cc3c2)o1,0.0197
11,Cc1ccc(S[C@]2(C(=O)NC(C)C)CC(=O)N(Cc3cc(C(F)(F)F)cc(C(F)(F)F)c3)[C@@H]2c2ccc(CO)cc2I)cc1,-1.21
12,COC(=O)[C@@]1(Cc2ccccc2N=[N+]=[N-])N=C(c2ccc(OCCCO)cc2)O[C@H]1c1ccccc1CN=[N+]=[N-],0.0008
13,O=C(NCc1ccccc1)c1ccc(Br)cc1[N+](=O)[O-],0.446
14,C=C(COC)/C(=C/C[C@H](OC(C)=O)c1ccc(OCCO)cc1)c1cnc2ccccc2c1,1.24
15,COc1cc2c(cc1OC)CN(C(=O)[C@H]1[C@@H]3C(=O)O[C@@H](c4ccccc4)[C@@H](c4ccccc4)N3[C@@H](c3ccccc3OCCO)[C@]13C(=O)Nc1ccc(C#CC4(O)CCCCCC4)cc13)CC2,0.454
16,COCCOC(=O)N1C(=O)[C@@]2(c3cc(C#CCCO)ccc31)[C@H](c1ccc(O)cc1)N1[C@H](c3ccccc3)[C@H](c3ccccc3)OC(=O)[C@H]1[C@@H]2C(=O)Nc1nc2ccccc2s1,0.633
17,CC[C@H]1C2=C3C(CC[C@H]4C(OC)OC[C@](C)([C@@H]34)N(C(=O)OC(C)(C)C)C2)C(CO)C1CO (stereo partly specified),-0.656
18,CN(C)C(=O)[C@@]1(Cc2ccccc2N=[N+]=[N-])N=C(c2ccc(OCCCO)cc2)O[C@H]1c1ccccc1CN=[N+]=[N-],-0.393

row,Structure (SMILES),composite z-score
1,CC(C)[C@H]1NC(=O)[C@@]23C(=O)N[C@@H](Cc4ccccc4)C2[C@H](C)[C@@]2(C)O[C@H]2C3/C=C/C/C=C\CNC(=O)[C@H](C)NC1=O (stereo partly specified),-0.433
2,O=C1c2ccccc2[C@](Cc2ccccc2I)(C(=O)NCc2ccccc2)[C@H](c2ccc(CO)cc2)N1Cc1ccccc1C(F)(F)F,-1.84
3,O=C1c2ccccc2[C@](Cc2ccccc2I)(C(=O)NCC(F)(F)F)[C@H](c2ccc(CO)cc2)N1Cc1ccccc1C(F)(F)F,-0.324
4,CCC1=C2CN(Cc3ccccc3Br)[C@@H]([C@@H](O)Cc3ccccc3)C2C=CCC1 (stereo partly specified),0.611
5,C=CCc1cccc([C@H]2N[C@H](C(=O)O)CC[C@@H]2C)c1,0.843
6,COC(=O)C1=CC(c2ccc(CO)cc2)=CC(c2cccs2)N(Cc2cccc(OC(F)(F)F)c2)C=C1C(=O)OC (stereo unspecified),-0.602
7,C=C(CCCC)C(=O)CC[C@@H](OC(=O)c1cccnc1)c1cccc(OCCO)c1,0.207
8,CO[C@H]1COC(=O)[C@H](Cc2ccccc2)NC(=O)CC=C[C@@H](C)[C@H](OC)COC(=O)CC=C[C@@H]1C,0.53
9,COCCOC(=O)N1C(=O)[C@@]2(c3cc(C#CCC(C(=O)OC)C(=O)OC)ccc31)[C@H](C(=O)N1CCN(c3ncccn3)CC1)[C@H]1C(=O)O[C@H](c3ccccc3)[C@H](c3ccccc3)N1[C@@H]2c1ccc(O)cc1,-0.358
10,CCCC=C(CCC)[C@@H](NS(=O)(=O)c1cccc(C(F)(F)F)c1)c1ccc(C(=O)OC)cc1,-1.35
11,NC(=O)[C@H]1[C@@H]2C(=O)O[C@@H](c3ccccc3)[C@@H](c3ccccc3)N2[C@@H](c2ccc(O)cc2)[C@]12C(=O)Nc1ccc(C#CCCO)cc12,-0.92
12,O=C(O)[C@@H]1Cc2c([nH]c3ccccc23)[C@@H](c2ccccc2)N1,0.379
13,COc1cc2c(cc1OC)CN(C(=O)[C@@H]1[C@H]3C(=O)O[C@H](c4ccccc4)[C@H](c4ccccc4)N3[C@H](c3ccccc3OCCO)[C@@]13C(=O)Nc1ccccc13)CC2,0.182
14,CCCC=C(CCC)[C@@H](NS(=O)(=O)c1ccc(-c2ccccc2)cc1)c1ccc(C(=O)OC)cc1,-0.705
15,O=C/C=C/c1ccccc1Cl,-0.768
16,[N-]=[N+]=NCc1ccccc1[C@H]1OC(c2ccc(OCCCO)cc2)=N[C@@]1(Cc1ccccc1N=[N+]=[N-])C(=O)NCc1ccccc1,-0.633
17,O=C1c2ccccc2[C@](Cc2ccccc2I)(C(=O)O)[C@H](c2ccc(CO)cc2)N1C1CCCCC1,-0.423
18,C=CCC(OC(C)=O)[C@@H]1[C@@H](N(Cc2cc3ccccc3o2)C(=O)Cc2ccc(F)cc2)c2cc(OCCCO)ccc2N1C(=O)c1ccc(-c2ccccc2)cc1 (stereo partly specified),-0.26

# Source: PubChem BioAssay
